These results are taken from PubChem BioAssay (NCATS).

Records with an inconclusive call do not appear. Unmarked numbers belong to inactive results. Calls of active or inactive are those of the source. Calls follow the shape of the dose curve; as a rule, active = well fitted curve in the direction sought with a large enough effect; inconclusive = small, poorly fitted or top-dose-only effect, or another doubt; inactive = no such curve, though single readings can be large; an effect the other way counts as inactive or inconclusive.

Test [1] addresses Rap guanine nucleotide exchange factor 3 (Homo sapiens) (UniProt O95398). The test is described as follows: Confirmatory qHTS for antagonist of cAMP-regulated guanine nucleotide exchange factor 3 (EPAC1) (AID 1645880).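 Also: plate controls were DMSO only for no effect and full effect of the ATA control for full effect; nearly all actives have a fitted effect of over 55% in size.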 In short, it runs like this:
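Nucleotide exchange uses 100 nM EPAC1, 250 nM RAP1B-BODIPY-GDP and 50 uM GDP, with compounds in a concentration-titration series. After 5 min at room temperature, fluorescence (480 nm ex/540 nm em) is read every 5 min for 30 min. Data are normalized to control ATA and DMSO.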
For orientation: In qHTS, concentration-response curves come from the screen itself.

In test [2] the target is Rap guanine nucleotide exchange factor 4 (Homo sapiens) (UniProt Q8WZA2). The test is described as follows: Confirmatory qHTS for agonist of cAMP-regulated guanine nucleotide exchange factor 4 (EPAC2) (AID 1645884).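 Also: nucleotide exchange releases bodipy-GDP from Rap1 and this lowers its fluorescence; nearly all actives have a fitted effect of over 65% in size.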 Also: potency is read from the fitted curve at half-maximal effect. As to activation: % is scaled to controls: 0 for no effect and ±100 for the full control effect.
Chain of Rap guanine nucleotide exchange factor 4 (Homo sapiens) (Q8WZA2 whole entry, looked up): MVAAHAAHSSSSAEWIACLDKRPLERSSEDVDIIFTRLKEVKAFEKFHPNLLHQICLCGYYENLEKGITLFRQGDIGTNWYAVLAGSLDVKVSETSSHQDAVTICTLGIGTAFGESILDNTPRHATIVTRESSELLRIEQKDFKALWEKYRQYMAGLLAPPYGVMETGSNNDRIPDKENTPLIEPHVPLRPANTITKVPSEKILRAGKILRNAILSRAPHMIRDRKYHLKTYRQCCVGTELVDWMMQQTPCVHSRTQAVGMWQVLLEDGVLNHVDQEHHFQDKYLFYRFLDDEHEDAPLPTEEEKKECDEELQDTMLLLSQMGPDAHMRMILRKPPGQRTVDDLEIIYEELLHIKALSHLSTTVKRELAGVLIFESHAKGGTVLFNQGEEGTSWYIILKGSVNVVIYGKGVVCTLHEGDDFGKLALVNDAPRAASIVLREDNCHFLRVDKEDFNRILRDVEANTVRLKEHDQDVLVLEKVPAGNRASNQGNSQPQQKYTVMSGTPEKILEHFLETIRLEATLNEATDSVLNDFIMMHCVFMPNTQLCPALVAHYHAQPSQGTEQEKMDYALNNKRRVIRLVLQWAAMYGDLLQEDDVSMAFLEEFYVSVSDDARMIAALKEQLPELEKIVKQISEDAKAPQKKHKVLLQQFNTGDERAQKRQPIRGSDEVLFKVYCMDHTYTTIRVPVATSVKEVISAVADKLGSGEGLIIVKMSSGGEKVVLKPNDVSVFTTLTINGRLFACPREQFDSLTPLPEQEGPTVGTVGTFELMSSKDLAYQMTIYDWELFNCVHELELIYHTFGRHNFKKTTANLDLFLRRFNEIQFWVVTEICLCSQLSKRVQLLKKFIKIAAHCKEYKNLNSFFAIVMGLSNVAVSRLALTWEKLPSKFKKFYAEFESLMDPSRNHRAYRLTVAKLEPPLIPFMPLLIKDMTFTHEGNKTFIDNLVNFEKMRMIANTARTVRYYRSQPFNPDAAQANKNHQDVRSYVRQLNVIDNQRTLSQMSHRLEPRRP
Test [3] shares this target. The test is described as follows: Confirmatory qHTS for antagonist of cAMP-regulated guanine nucleotide exchange factor 4 (EPAC2) (AID 1645885). Also: nearly all actives have a fitted effect of over 25% in size. Also: potency is read from the fitted curve at half-maximal effect. As to activity change, negative = inhibition: % is scaled to controls: 0 for no effect and ±100 for the full control effect.
The target of test [4] is Rap guanine nucleotide exchange factor 3 (Homo sapiens) (UniProt O95398). Briefly: Counterscreen qHTS for antagonist of cAMP-regulated guanine nucleotide exchange factor 3 (EPAC1) (AID 1645888). Also: % of control where 0% means no effect. The procedure, abridged: (§1)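 Measured: fluorescence of BODIPY-GDP bound to Rap1B, which falls as exchange proceeds. Conditions include 50 uM competing GDP, 5 and 30 min reads, and a later cAMP challenge for antagonist detection.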
Chain of Rap guanine nucleotide exchange factor 3 (Homo sapiens) (O95398 whole entry, looked up): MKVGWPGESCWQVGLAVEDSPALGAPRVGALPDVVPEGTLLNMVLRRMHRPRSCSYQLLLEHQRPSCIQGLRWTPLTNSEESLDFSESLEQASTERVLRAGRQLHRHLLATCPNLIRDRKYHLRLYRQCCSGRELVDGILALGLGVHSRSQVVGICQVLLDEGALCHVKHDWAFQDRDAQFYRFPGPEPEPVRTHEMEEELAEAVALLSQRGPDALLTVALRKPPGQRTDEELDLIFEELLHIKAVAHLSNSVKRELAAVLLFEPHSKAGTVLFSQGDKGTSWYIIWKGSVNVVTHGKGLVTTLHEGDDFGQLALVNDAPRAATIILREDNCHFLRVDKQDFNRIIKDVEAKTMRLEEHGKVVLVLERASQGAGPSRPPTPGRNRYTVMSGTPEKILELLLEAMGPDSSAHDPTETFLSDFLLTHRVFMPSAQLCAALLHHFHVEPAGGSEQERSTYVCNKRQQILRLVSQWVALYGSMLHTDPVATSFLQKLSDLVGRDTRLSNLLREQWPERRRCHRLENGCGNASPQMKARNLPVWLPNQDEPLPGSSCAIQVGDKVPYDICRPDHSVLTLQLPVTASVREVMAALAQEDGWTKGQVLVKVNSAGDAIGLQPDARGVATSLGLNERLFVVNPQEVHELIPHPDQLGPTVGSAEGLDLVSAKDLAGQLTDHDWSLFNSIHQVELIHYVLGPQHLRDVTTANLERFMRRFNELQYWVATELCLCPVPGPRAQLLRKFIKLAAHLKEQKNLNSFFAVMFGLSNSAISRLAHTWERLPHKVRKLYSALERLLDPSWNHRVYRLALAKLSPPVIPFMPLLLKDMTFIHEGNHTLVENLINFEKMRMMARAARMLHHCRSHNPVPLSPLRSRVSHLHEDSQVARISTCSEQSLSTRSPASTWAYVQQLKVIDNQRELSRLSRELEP
A general note: A counterscreen serves to expose hits that act by an unwanted route or on another target.

Test [5] shares this target. Briefly: Counterscreen qHTS for agonist of cAMP-regulated guanine nucleotide exchange factor 3 (EPAC1) (AID 1645889). Also: nearly all actives have a fitted effect of over 40% in size. Also: potency is read from the fitted curve at half-maximal effect. As to activation: % of control where 0% means no effect. In short, it runs like this:
as §1

Test [6] has the same target. Briefly: Confirmatory qHTS for agonist of cAMP-regulated guanine nucleotide exchange factor 3 (EPAC1) (AID 1645881).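 Also: EPAC1 catalysed release of BODIPY-GDP from Rap1B seen as fluorescence loss; 100% = effect of cAMP agonist control; nearly all actives have a fitted effect of over 75% in size.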

In the case of `O=c1[nH]c(=O)n(-c2cccc(F)c2)c(O)c1/C=C1\C=Nc2ccccc21`, the Potency result in test [1], in test [2], in test [3] and in test [5] was “inactive” throughout. Moreover, the compound was called inactive in test [4].
As for `CCN(CC)c1ccc(N=Cc2c(O)n(CCc3ccc(OC)c(OC)c3)c(=O)[nH]c2=O)cc1`, the Potency entry in test [1] was “inactive”. The activity change, negative = inhibition was -5.1% [at 12.7 µM] in test [3] and -17.1% [at 30.8 µM] in test [4].
On to `COc1ccccc1-n1c(-c2cccs2)nc2ccccc2c1=O`, for which the Potency result in test [1], in test [6] and in test [3] was “inactive” throughout. Moreover, in test [4], the result was inactive.
As to `COc1cc(/C=C/c2nc3ccccc3c(=O)n2-c2cccc(O)c2)ccc1O`, the Potency result in test [6], in test [2] and in test [3] was “inactive” in each case. The outcome in test [4] was inactive.
As for `O=C1CN=C(c2ccccc2)c2cc(Cl)ccc2N1Cc1ccc(Cl)cc1`, the Potency result in test [1] and in test [2] was “inactive” in each case. Moreover, in test [3], the activity change, negative = inhibition was 1.14% [at 12.7 µM]. Also, the compound was called inactive in test [4].
For `Cn1cc(/C=C2\C(=O)NC(=O)N(c3ccccc3)C2=O)c2ccccc21`, the Potency result in test [1] and in test [5] was “inactive” each time. Moreover, the Potency was 112 µM (active) in test [2] and 95.3 µM (active) in test [3]. Besides, the compound was called inactive in test [4].
In the case of `CCOC(=O)[C@]12Cc3cc(Cl)ccc3[C@H]1N(Cc1ccccc1)C(=O)c1ccccc12`, the Potency result in test [6], in test [2] and in test [3] was “inactive” each time. Also, the result in test [4] was inactive.
Regarding `O=c1[nH]c(=S)n(-c2ccc(Cl)cc2)c(O)c1C=Nc1ccc(N2CCOCC2)cc1`, the Potency result in test [1], in test [2], in test [3] and in test [5] was “inactive” throughout. The call in test [4] was inactive.
As to `Nc1cc(Cl)c2nonc2c1[N+](=O)[O-]`, in test [6], the Potency entry was “inactive”. Besides, the activation in test [2] is 5.26% [at 17.1 µM, percent relative to cAMP agonist control]. Besides, the figures for the activity change, negative = inhibition in test [3] and in test [4] were 1.82% [at 12.7 µM] and -3.15% [at 30.8 µM], respectively.
For the compound `Cc1ccccc1OCC(=O)N1CCN(CCc2ccccn2)CC1`, the Potency result in test [1], in test [2] and in test [5] was “inactive” each time. The activity change, negative = inhibition in test [3] was 1.52% [at 12.7 µM]. Besides, in test [4], the result was inactive.
Regarding `CC(C)N1C(=O)/C(=C/C=C/c2ccco2)C(=O)N(Cc2ccco2)C1=O`, the Potency entry in test [1] was “inactive”. The activation in test [2] was 13% [at 17.1 µM, percent relative to cAMP agonist control]. In addition, the figures for the activity change, negative = inhibition in test [3] and in test [4] were 22.6% [at 12.7 µM] and 52.4% [at 30.8 µM], respectively.
Regarding `CCOC(=O)[C@]12Cc3cc(OC)ccc3[C@H]1N(Cc1ccccc1)C(=O)c1ccccc12`, the Potency result in test [6] and in test [2] was “inactive” in each case. Further, in test [3], the Potency was 19 µM (active). In addition, the compound was classed as inactive in test [4].
In the case of `Cc1ccc(N)c(C(=O)c2ccc(Br)cc2)c1`, the Potency entry in test [1], in test [6] and in test [3] was “inactive” in each case. Besides, in test [4], the outcome was inactive.
As for `Cc1cccc(-n2c(O)c(/C=C/C=Nc3ccccc3)c(=O)[nH]c2=O)c1`, the Potency result in test [1] is “inactive”. Moreover, the Potency in test [3] was 33.8 µM (active); in test [5], 39.8 µM (active). The outcome in test [4] was inactive.
`CCOC(=O)[C@]12Cc3ccccc3[C@H]1N(C(C)C)C(=O)c1cc(OC)ccc12`: the Potency entry in test [6] was “inactive”. For the same compound, the activation in test [2] is 1.3% [at 17.1 µM, percent relative to cAMP agonist control]. The activity change, negative = inhibition in test [3] was -28.9% [at 12.7 µM]; in test [4] it was -13.8% [at 30.8 µM].
Turning to `Cc1cccc(OCCn2cccc2/C=C2/C(=O)NC(=O)N(Cc3ccco3)C2=O)c1`, the Potency entry in test [6], in test [2] and in test [3] was “inactive” each time. Besides, the result in test [4] was inactive.
Regarding `CCCCN1C(=O)/C(=C/c2ccc(N(C)C)cc2)C(=O)N(Cc2ccco2)C1=O`, the Potency result in test [6] was “inactive”. In test [2], the activation was 15.2% [at 17.1 µM, percent relative to cAMP agonist control]. Also, the results for the activity change, negative = inhibition in test [3] and in test [4] were 35.5% [at 12.7 µM] and 25.6% [at 30.8 µM], respectively.
